Sampled rows, rich in hits. Any-hit rate of the full collection: about 6.5%.
HCMV antiviral = human cytomegalovirus inhibition | 410,000 tested, 4.5% active | HFF cells, HCMV-luciferase reporter, 72 h; hits give low values | activity change, negative = inhibition, % at 57.5 µM | AID 1259415; in the data active = activity change below about -60%; inconclusive = no clear call, values can overlap the other calls; inactive = above about -39%
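Inhibition of viral replication was scored as loss of reporter luminescence in HFFs infected with HCMV-luciferase (MOI 1 PFU/cell) for 72 h; compounds tested at 2 doses, normalized to buffer and Salinomycin controls.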
Lassa entry inh = inhibitors of Lassa virus binding or cell entry; Lassa virus pseudotype entry inhibition, cell reporter; Potency, µM (titrated, usually from 37.9 µM), most hits filed as inhibitors; 300,000 tested, 1.2% active; calls by dose curve; tested in HEK293 cells; note: nearly all actives have a fitted effect of over 50% in size
Vaccinia mCherry = inhibitors of vaccinia virus infection (mCherry reporter signal). AID 720579. Potency, µM (titrated, usually from 36.5 µM), usual class: inhibitors. 310,000 tested, 0.63% active. Vaccinia virus mCherry reporter infection, fluorescence; calls by dose curve; tested in A549 cells; note: nearly all actives have a fitted effect of over 35% in size
FMDV inh = antivirals against foot and mouth disease virus. FMDV antiviral cell-based qHTS. 410,000 tested, 1.2% active. Potency, µM (series often up to 57.9 µM), usual class: inhibitors. AID 1159524; calls by dose curve; tested in HEK293T cells; note: read-out not given here; nearly all actives have a fitted effect of over 45% in size
Marburg entry inh = inhibitors of Marburg virus binding or cell entry; Marburg virus pseudotyped entry inhibition, cell reporter; Potency, µM (series often up to 37.8 µM), usual class: inhibitors; 300,000 tested, 1.8% active; AID 540276; calls by dose curve; tested in HEK293 cells
Vaccinia Venus = inhibitors of vaccinia virus (Venus reporter); 330,000 tested, 0.46% active; Vaccinia virus Venus reporter expression, fluorescence; Potency, µM (highest dose often 36.5 µM), hits mostly inhibitors; calls by dose curve; tested in A549 cells; note: nearly all actives have a fitted effect of over 30% in size
Hits are given with their value; – = inactive; ? = inconclusive; · = not tested or not shown; [ ] = another dose, or the depositor's remark.

SMILES	HCMV antiviral	Lassa entry inh	Vaccinia mCherry	FMDV inh	Marburg entry inh	Vaccinia Venus
Cc1noc(/C=C/c2ccco2)c1S(=O)(=O)N1CCC(C(=O)NCc2ccco2)CC1	-73	–	·	–	–	·
COc1ccc(OCC(=O)Nc2cccc3ncccc23)cc1	–	–	·	?	–	–
COc1ccc(-n2c(O)c(/C=N/Nc3nc(C)cc(C)n3)c3ccccc3c2=O)cc1OC	-93.6	?	?	–	?	?
Cc1cccc(-n2c(C)nc3c(cnn3-c3ccc(F)cc3)c2=O)c1	?	–	?	–	?	?
COC(=O)c1c(C)[nH]c(C(=O)COc2ccc3ccc(=O)oc3c2)c1C	–	·	·	–	·	·
O=C1CC(/C=C/c2ccncc2)=Nc2ccccc2N1	-99	–	?	–	?	–
COc1ccc(-c2cnc3c(NC=O)cc(-c4cc(OC)c(OC)c(OC)c4)cn23)cc1OC	–	·	–	–	·	–
O=C(/C=C/c1ccccc1)Nn1c(-c2cccs2)nc2ccccc2c1=O	-60.9	–	·	–	–	·
OCCC1CN(Cc2ccc3c(c2)CCO3)CCN1C1CCCC1 (centres undefined)	-74	–	–	–	–	–
CCCCn1c(SCC(=O)c2ccccc2)nc2sc3c(c2c1=O)CCCC3	–	?	–	–	·	–
COc1ccc(CC(=O)Nc2ccc(F)c(F)c2F)cc1S(=O)(=O)N1CCOCC1	–	–	–	–	?	–
CC1CCN(c2ccc(C(=O)OCC(=O)NCCN3C(=O)CSC3=O)cc2[N+](=O)[O-])CC1	-78	–	–	?	?	–
O=C(N/N=C/c1ccccc1F)c1cc2c(ccc3ccccc32)o1	–	·	·	–	·	·
Cc1cccc2sc(N(CCN3CCOCC3)C(=O)CCS(=O)(=O)c3ccccc3)nc12	–	?	–	–	?	–
CC(=O)OCCCNc1cc(SCc2ccco2)c2nonc2c1[N+](=O)[O-]	–	?	11.2µM	35.5µM	12.6µM	?
COc1ccccc1/C=C/CN1CCCC(CO)(Cc2cccc(Cl)c2)C1 (centres undefined)	–	14µM	–	?	13µM	–
Cc1ccc(NC(=O)c2cnn(-c3ccccc3)c2C)cc1C	-61.2	3.16µM	–	–	?	–
Cc1cccc(N2CCN(C(=O)c3ccc(NS(=O)(=O)c4ccc5[nH]c(=O)[nH]c5c4)cc3)CC2)c1C	-67	–	–	–	–	–
Cc1ccc(NC(=O)C2CCN(S(=O)(=O)c3c(C)noc3/C=C/c3ccco3)CC2)nc1	-94	?	–	35µM	?	–
CCc1ccc(CNC(=O)Cn2c(-c3cccs3)cc3cc(F)ccc32)cc1	-65	–	–	–	?	–
Nc1nc(CSc2nnnn2-c2ccccc2)nc(N2CCCc3ccccc32)n1	–	?	?	28.2µM	?	–
CC(C)NC(=O)C1CCC(Cn2c(=O)c3sccc3n(CC(=O)N3CCCC3)c2=O)CC1 (centres undefined)	-89	–	–	–	·	–
O=C1C=CC(=O)N1c1ccc2c(c1)Cc1cc(F)ccc1-2	–	–	?	–	–	–
COCC1=NC2C(=O)N(C)C(=O)N(CC(C)C)C2=N1 (centres undefined)	·	·	·	·	–	·
Cn1ncc2c(Nc3ccc(Br)cc3)nc(Nc3ccc(Br)cc3)nc21	–	–	?	?	?	?
SMILES	HCMV antiviral	Lassa entry inh	Vaccinia mCherry	FMDV inh	Marburg entry inh	Vaccinia Venus
COc1cccc(Cn2c(=O)c(-c3cccc(C#N)c3)nc3cnc(N4CCOCC4)nc32)c1	·	·	·	–	·	·
O=C(NCc1ccccn1)c1cnn(-c2nccc(-c3ccccc3F)n2)c1C1CC1	·	·	–	–	·	–
NC1CCc2ccc([N+](=O)[O-])cc21 (centres undefined)	·	·	–	·	·	–
CCOC(=O)[C@]12Cc3cc(Cl)ccc3[C@H]1N(C)C(=O)c1cc(OC)ccc12	-96	·	?	16µM	·	?
CC(C)(C)c1ccc(C(=O)n2cnc3ccccc32)cc1	–	·	·	?	·	·
Cn1cc(Br)c(C(=O)N2CCCCCC2)n1	–	·	·	–	·	·

Bioassay records (PubChem BioAssay)
